Reference: PubChem BioAssay (EPA / NIEHS)
Inconclusive results are not listed. Activity calls are given as the source filed them. How the source made its calls: active means hit-call score of the fitted dose curve at least 0.9, where 1 is the maximum; inconclusive means response in the unintended direction; inactive means score below 0.9.

Test: ATG_XTT_Cytotoxicity: Cytotoxicity Assessment in the Attagene TRANS-FACTORIAL HepG2 Assay (AID 2283584);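 on AC50: cells exposed to compound for 24 h before reading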
Method: ATG_XTT_Cytotoxicity is a cell-based, single-readout assay that uses HepG2, a human liver cell line, with measurements taken at 24 hours after chemical dosing in a 24-well plate.ATG_XTT_Cytotoxicity is one of one assay component(s) measured or calculated from the ATG_XTT_Cytotoxicity assay. It is designed to make measurements of cell number, a form of viability reporter, as detected with […] signals by XTT cytotoxicity assay technology.Data from the assay component ATG_XTT_Cytotoxicity was analyzed into 1 assay endpoint. This assay endpoint, ATG_XTT_Cytotoxicity, was analyzed in the positive analysis fitting direction relative to DMSO as the negative control and baseline of activity. Using a type of viability reporter, loss-of-signal activity can be used to understand changes in the viability. Furthermore, this assay endpoint can be referred to as a primary readout, because the performed assay has only produced 1 assay endpoint. To generalize the intended target to other relatable targets, this assay endpoint is annotated to the cell cycle intended target family, where the subfamily is cytotoxicity.
Human liver HepG2 cells are transiently transfected with multiple reporter transcription units (MRTUs) in 6-well plates using FuGene 6 reagent (Roche; 3 ml FuGene/1 mg DNA). The MRTU constructs are regulated by a cis-regulating element (promoter). […] A major difference between the CIS and TRANS system is that in CIS activities of endogenous TFs are measured, whereas the TRANS assay evaluates changes in activities of exogenous, chimeric NR-Gal4 proteins. […] At the end of 24 hour incubation, total RNA was isolated using TriZol reagent (Invitrogen). The isolated RNA is then reverse-transcribed using oligo(dT) primer and Mo-MLV reverse transcriptase (Invitrogen) with DNAse I (Ambion) treatment for 30 min. The one-tenth of the produced cDNA was amplified by PCR using Taq DNA polymerase (Invitrogen) and two reporter sequence-specific primers. The PCR products were fluorescently labeled by primer extension with 6-arboxyfluorescein (6-FAM) 5'-labeled reporter sequence-specific primer (2 min at 95 C, 20 s at 68 C and 10 min at 72 C) and these products were digested with 5U of HpaI (New England Biolabs) for 2h at 37 C. The fragments were purified using Qiaquick PCR columns (Qiagen), analyzed on an ABI 3130xL genetic analyzer (Applied Biosystems) with peak positions identified by using a set of X-rhodamine (ROX)-labeled MapMarker1000 molecular weight standards (BioVentures). The raw capillary electrophoresis data was processed using Attagraph software (Attagene).

Structure (SMILES)	outcome	AC50
COC(C)(C)CC(C)=O	inactive	
Nc1c(Cl)cc(Cl)cc1[N+](=O)[O-]	inactive	
CCCCCCCCCCCCN1CCCCCC1=O		29.9 µM (active)
CCCCCCC(O)CCCCCCCCCCC(=O)O (stereo not given)	inactive	
CCOC(=O)c1ccc(N)cc1	inactive	
CN(C)CCOc1ccc(/C(=C(/CCCl)c2ccccc2)c2ccccc2)cc1		24.6 µM (active)
Cc1ncc[nH]1	inactive	
CC(=O)c1c(C)c([N+](=O)[O-])c(C(C)(C)C)c([N+](=O)[O-])c1C	inactive	
CC1(C)O[C@@H]2[C@@H](CO[C@@]3(COS(N)(=O)=O)OC(C)(C)O[C@@H]23)O1	inactive	
CCCCOC(=O)CCCCCCCC(=O)OCCCC	inactive	
Oc1ccc2cc(SSc3ccc4cc(O)ccc4c3)ccc2c1	inactive	
COc1ccc(CCN2CCC(Nc3nc4ccccc4n3Cc3ccc(F)cc3)CC2)cc1	inactive	
N[C@@H](Cc1cc(I)c(Oc2cc(I)c(O)c(I)c2)c(I)c1)C(=O)O	inactive	
CCCC(=O)C(CC)Sc1ccoc1C (stereo not given)	inactive	
C=C(C)C(=O)OCCOCCOCCOC(=O)C(=C)C	inactive	
CCOC(=O)CC(C)O (stereo not given)	inactive	
CCCCN(CCCC)C(=O)N(CCCC)CCCC	inactive	
CCCCCCCCCCCC(=O)OC[C@@H](O)[C@H]1OC[C@H](O)[C@H]1O	inactive	
CCC(C)S (stereo not given)	inactive	
Cc1ccc(-c2ccccc2)cc1	inactive	

Structure (SMILES)	outcome	AC50
CCCCCCCCC=CCCCCCCCC1=NCCN1CCO		16.1 µM (active)
C=CCCCCCCCCCC	inactive	
CC(C)(C)C1=CC(=O)C(C(C)(C)C)=CC1=O	inactive	
CCc1cc(Cc2cc(CC)cc(C(C)(C)C)c2O)c(O)c(C(C)(C)C)c1	inactive	
CC(Oc1cc(Cl)ccc1Cl)C(=O)O (stereo not given)	inactive	
IC(I)I	inactive	
CC(C)C(OC(=O)c1ccccc1)C(C)(C)COC(=O)c1ccccc1 (stereo not given)	inactive	
CC(=O)CC(=O)Nc1ccc(C)cc1C	inactive	
OCCOCCN1CCN(C2=Nc3ccccc3Sc3ccccc32)CC1	inactive	
C=Cc1ccc(C(C)(C)C)cc1	inactive	
CCCCCCC(C)(C)S	inactive	
Nc1ccc2c(O)cc(S(=O)(=O)O)cc2c1	inactive	
COc1ccc(N=Nc2cc(C)c(N=Nc3ccc(S(=O)(=O)O)cc3)cc2OC)cc1	inactive	
CCCCCCOC(=O)CCC	inactive	
Cc1ccc(S(N)(=O)=O)cc1	inactive	
COc1ccc(CCO)cc1	inactive	
O=c1[nH]c(=O)c2cn[nH]c2[nH]1	inactive	
C=C(C)C1CC=C(C)C(=O)C1 (stereo not given)	inactive	
CCCCCCCCc1ccc(S(=O)(=O)O)cc1	inactive	
CCCCCCCC(=O)OCCCCCC	inactive	
